# High-throughput results deposited in PubChem by National Center for Advancing Translational Sciences (NCATS).
# GLP1R ag: qHTS of GLP-1 Receptor Agonists; Glucagon-like peptide 1 receptor (Homo sapiens), P43220; HEK293 GLP-1R CRE-luciferase, luminescence, 4-6 h; cells express a hypersensitive GLP-1R form; AID 624172, 2012; Potency, µM (highest dose often 45.6 µM), without a hit: at the highest dose activation, hits mostly activators; 380,000 compounds, 0.007% hits; also: % of control where 0% means no effect
# Target sequence (P43220 whole entry, looked up): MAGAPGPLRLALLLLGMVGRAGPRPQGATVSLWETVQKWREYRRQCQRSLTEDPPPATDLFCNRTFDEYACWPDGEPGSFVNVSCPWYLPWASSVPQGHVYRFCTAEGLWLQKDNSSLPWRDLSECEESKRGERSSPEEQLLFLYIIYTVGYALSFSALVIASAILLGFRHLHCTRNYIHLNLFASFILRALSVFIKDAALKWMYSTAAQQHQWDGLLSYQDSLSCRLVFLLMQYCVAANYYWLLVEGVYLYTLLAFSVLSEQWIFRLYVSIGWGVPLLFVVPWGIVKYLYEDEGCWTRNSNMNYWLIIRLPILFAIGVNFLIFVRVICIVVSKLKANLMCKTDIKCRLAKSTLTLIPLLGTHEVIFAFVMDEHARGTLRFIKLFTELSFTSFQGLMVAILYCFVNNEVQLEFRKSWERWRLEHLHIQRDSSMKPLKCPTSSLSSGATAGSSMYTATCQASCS
# ATXN2 expr inh: Primary qHTS for Inhibitors of ATXN expression | HEK-293 ATXN2-luciferase reporter, luminescence, 24 h | Potency, µM (doses to about 57 µM), inactives show at the top dose activity change, negative = inhibition, most hits filed as inhibitors | 360,000 compounds, 0.72% hits | AID 1745845, 2022; also: % is scaled to controls: 0 for no effect and ±100 for the full control effect; nearly all actives have a fitted effect of over 55% in size
#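 qHTS (up to 57 uM final) was run with 24 h compound exposure of reporter cells at 37 °C. Each well was multiplexed: SteadyGlo luminescence measured ATXN2-luciferase expression after a fluorogenic Gly-Phe-AFC viability readout (25 uM final).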
# TGFb SMAD3 inh: qHTS for Inhibitors of TGF-b | HepG2 CAGA-GFP TGF-b/SMAD3 reporter, GFP fluorescence, 18 h; TGF-beta stimulated, 500 pg/mL final | Potency, µM (top dose mostly 46.1 µM), for the others: top-dose activity, negative = inhibition, actives largely listed as inhibitors | 410,000 compounds, 1.2% hits | AID 588855, 2011; also: % is scaled to controls: 0 for no effect and ±100 for the full control effect; nearly all actives have a fitted effect of over 65% in size
#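 Inhibition of TGF-beta-driven CAGA-GFP reporter expression in HEPG2 cells is measured by cellular GFP fluorescence after 18 h stimulation with 500 pg/mL recombinant TGF-beta in 1% FBS medium at 37 degrees C.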
# GLP-1R inv ag: qHTS of GLP-1 Receptor Inverse Agonists (Inhibition Mode); Glucagon-like peptide 1 receptor (Homo sapiens), P43220; HEK293 GLP-1R CRE-luciferase, luminescence, 24 h; GLP-1R form is constitutively active; Potency, µM (doses to about 38.3 µM), inactives show at the highest dose activity change, negative = inhibition, most hits filed as inhibitors; 410,000 compounds, 1.6% hits; also: % is scaled to controls: 0 for no effect and ±100 for the full control effect; nearly all actives have a fitted effect of over 55% in size
#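 Assay principle: reduced luminescence from a cAMP-responsive reporter in HEK293 cells co-expressing a constitutively active GLP-1R. Conditions: 24 hr compound incubation, 37 deg C, 5% CO2.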
# S2 tox: Viability Counterscreen for Primary qHTS for Inhibitors of ATXN expression | Potency, µM (titrated, usually from 56.7 µM), hits mostly cytotoxic | AID 651635, 2014 | S2 cells (HEK-293 line with an ATXN2-luciferase reporter) viability, CellTiter-Fluor protease fluorescence, 24 h | 400,000 compounds, 0.49% hits; also: nearly all actives have a fitted effect of over 40% in size
# HepG2 tox: qHTS for Inhibitors of TGF-b: Cytotox Counterscreen; HepG2 CAGA-GFP viability, ATP luminescence, 18 h; Potency, µM (series often up to 46.1 µM), for the others: at the highest dose activity change, negative = cytotoxicity, usual class: cytotoxic; 410,000 compounds, 0.76% hits
#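 HepG2 CAGA-GFP cells (1000/well, DMEM with 1% FBS) received compound, then TGF-beta at 500 pg/mL final, and were incubated 18 hours at 37 degrees C. Viability was read by CellTiter-Glo luminescence. Media-only wells were set as complete cell-killing and DMSO as no toxicity.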
# The depositor's hits bear a star; i = inactive; ? = inconclusive; . = no result shown; [ ] = remark or other dose. The list is not random: actives were taken first. Their share in the collection is about 3.7%. Calls follow the shape of the dose curve; as a rule, active = well fitted curve in the direction sought with a large enough effect; inconclusive = small, poorly fitted or top-dose-only effect, or another doubt; inactive = no such curve, though single readings can be large; an effect the other way counts as inactive or inconclusive. Potency is read from the fitted curve at half-maximal effect.
SMILES,GLP1R ag,ATXN2 expr inh,TGFb SMAD3 inh,GLP-1R inv ag,S2 tox,HepG2 tox
CC(C)(CNC(=O)c1cnn(-c2ncc3c(n2)-c2ccccc2CC3)c1C1CC1)N1CCOCC1,.,.,.,.,i,.
Cc1c(C(=O)NCc2ccco2)cnn1-c1ncc2c(n1)-c1ccccc1CC2,.,.,.,.,i,.
CC(=O)Cc1cc(O)c2ccccc2c1OC(=O)c1ccccc1,20.4%,-15.7%,?,?,.,20µM*
CC1C(=O)CC(c2ccc([N+](=O)[O-])cc2)NC1c1ccc([N+](=O)[O-])cc1 (stereo not drawn),0.9%,-7.2%,16.6%,8.91µM*,i,5.1%
COc1cc(C(=O)Oc2ccc3ccc(O)cc3c2)cc(OC)c1OC,10.1%,.,?,-21.7%,i,22.4µM*
COc1ccc2c(C(=O)CCl)c[nH]c2c1,-4.0%,0.5%,14.1µM*,?,i,6.31µM*
CN1CCN(NC(=O)COc2cccc(C(F)(F)F)c2)CC1,-0.4%,-10.8%,0.0%,-10.8%,i,-15.0%
CCOc1ncccc1C(=O)Nc1ccc(S(=O)(=O)NC2=NCCCCC2)cc1,8.5%,13.2%,9.3%,73.1%,i,4.0%
COc1ccc(NC(=O)C2(c3ccc(NC(=O)c4ccc(OC(C)=O)cc4)cc3)CCCC2)cc1,-2.5%,5.5%,-7.2%,-19.6%,i,-0.3%
Cc1ccc(C)c(N2CCN(C(=O)c3cc4sccc4n3C)CC2)c1,2.8%,13.0%,?,?,i,-7.1%
CCOc1ccc(/C=N/Nc2nc(C)cs2)c(O)c1,-6.7%,255.4%,?,3.98µM*,?,-38.6%
CC(C)=CCOc1ccc([C@@H]2COc3c(ccc4c3C=CC(C)(C)O4)C2)c(O)c1,-2.6%,?,12.6µM*,10µM*,25.1µM*,14.1µM*
O=C1/C(=C/c2cccnc2)CC/C1=C\c1cccnc1,14.6%,?,6.8%,4.7%,?,-13.2%
O=C(N/N=C/c1ccccc1O)C1CC(=O)N(c2ccc(Cl)cc2)C1 (stereo not drawn),-5.6%,6.31µM*,-27.6%,?,i,-12.7%
O=C1CCN(CCc2ccccc2)CCN1[C@H](COc1ccccc1)Cc1ccccc1,-4.8%,-17.7%,?,10µM*,?,-10.6%
CCOC(=O)C1(Cc2cccc(OC)c2)CCN(Cc2cccc(O)c2)CC1,5.5%,-28.2%,3.1%,11.2µM*,i,-12.4%
S=C(NCCCc1cnc[nH]1)NCCCN(Cc1ccc(Cl)cc1)c1ncc(Br)cn1,.,.,17.8µM*,.,.,-90.7%
COc1ccccc1C(=O)NC1=NC(c2ccc(Br)cc2)CC(=O)N1 (stereo not drawn),.,18.0%,-5.8%,0.9%,i,-30.1%
Cc1ccc(NC(=O)c2ccccc2NS(=O)(=O)c2ccc(Cl)s2)cc1,-0.5%,?,?,?,i,-69.1%
COc1ccccc1C(=O)N1CCOc2ccc(C(C)(O)CCn3cccn3)cc2C1 (stereo not drawn),.,.,.,.,i,.
Cc1ccc(CNC(=O)c2cnc3c(-c4ccccc4)c(C)nn3c2C)o1,.,.,4.1%,-23.9%,.,0.0%
CC(C)(C)OC(=O)N1CCC(c2c(C(=O)NCCN3CCC(Cc4ccccc4)CC3)cnn2-c2cccc(Cl)c2)CC1,.,.,?,?,.,7.08µM*
CCOc1cc(CNCc2ccncc2)cc(Br)c1OCc1ccccc1F,7.4%,-29.8%,-14.2%,11.2µM*,?,-38.8%
O=C(Nc1ccc(Cl)cc1Cl)[C@@H]1CC=C[C@@H]2CCN(C3CCCCC3)C(=O)[C@@H]21,.,.,-6.4%,.,.,-7.9%
OCCCn1c(-c2ccc(F)cc2)csc1=Nc1ccc(F)cc1,.,-1.4%,?,?,?,-39.5%
SMILES,GLP1R ag,ATXN2 expr inh,TGFb SMAD3 inh,GLP-1R inv ag,S2 tox,HepG2 tox
CN1CCN(C2=C(NS(=O)(=O)c3ccccc3)C(=O)c3ccccc3C2=O)CC1,-2.1%,-27.2%,?,-8.3%,i,-46.6%
N/C(=N\OC(=O)c1ccc(Cl)cc1Cl)c1ccccn1,-5.4%,?,-12.7%,5.62µM*,i,-45.0%
O=C(O)/C=C/c1ccccc1,-1.5%,.,.,.,.,.
COc1cccc(C2=Nn3c(nnc3-c3ccccc3O)SC2)c1,6.2%,-2.4%,-4.8%,0.0%,i,-17.2%
O=C(CCl)N(CCc1ccccc1)CCc1ccccc1,-4.6%,?,?,?,?,17.8µM*
COc1ccc(/C=C2\SC(=S)NC2=O)cc1OS(=O)(=O)c1ccc(NC(C)=O)cc1,-0.4%,-12.3%,-31.7%,7.6%,i,3.6%
Cc1cccc(N2CCN(C(=O)C3CCCN(S(=O)(=O)c4ccc5c(c4)oc(=O)n5C)C3)CC2)c1C (stereo not drawn),-1.1%,-16.4%,?,?,?,-25.5%
CN(C)CCNc1cc(N2CCN(C)CC2)ncn1,.,.,15.1%,.,.,-22.6%
O=C(CN1CCCN(S(=O)(=O)c2ccc(Br)cc2)CC1)Nc1cccc(C(F)(F)F)c1,.,?,7.94µM*,?,?,-50.3%
CCN1CCN(c2cc(C)c3cc(NC(=O)c4cc(Br)ccc4Cl)ccc3n2)CC1,.,?,?,?,.,10µM*
O=C1c2cccc(Cl)c2C(=O)c2c1cccc2N1CCCC1,10.1%,0.8%,0.0%,6.31µM*,i,-22.8%
CCCCS(=O)(=O)/C=C\C=C/S(=O)(=O)CCCC,-27.6%,7.08µM*,?,?,8.91µM*,-79.2%
Cc1cccc(-c2ocnc2C(=O)Nc2ccccc2NC(=O)c2ccccn2)c1,13.6%,-10.0%,?,0.501µM*,i,-7.1%
Cc1cc(C)cc(NC(=O)CCNS(=O)(=O)c2cc(Br)cnc2N)c1,2.4%,-17.6%,-12.9%,7.94µM*,i,-31.0%
O=C(NCc1ccccc1)c1onc(CSc2ccc(Cl)cc2)c1C(=O)NCC1CC1,-0.4%,-1.3%,-9.6%,?,i,2.5%
CCCCCCn1c(=O)c2c(ncn2C)n(C)c1=O,.,7.6%,.,.,i,.
CCN(CC)c1ccc2c(c1)oc(=O)c1c(Cl)cc(=O)oc12,-4.2%,?,?,7.2%,?,14.1µM*
Cc1ccc(NC(=O)CSCc2cnn(-c3ccccc3)c2-n2cccc2)c(Cl)c1,.,.,?,10µM*,.,-26.6%
COc1ccc(OC)c(NC(=O)CSCc2cnn(-c3ccccc3)c2-n2cccc2)c1,9.0%,-11.6%,-7.0%,11.2µM*,i,-4.8%
